This is an account of results in PubChem BioAssay (Tox21).

“And” between values parts separate entries of the source, which are not always exact repeats. Equal values may be shown once. Inconclusive results are not listed. Where a call stands in place of a potency, no number is given. Values without a mark were called inactive. The source made the active and inactive calls. Unless noted, calls follow the shape of the full dose curve.

Sequence of Thyrotropin receptor (Homo sapiens) (P16473 whole entry, looked up): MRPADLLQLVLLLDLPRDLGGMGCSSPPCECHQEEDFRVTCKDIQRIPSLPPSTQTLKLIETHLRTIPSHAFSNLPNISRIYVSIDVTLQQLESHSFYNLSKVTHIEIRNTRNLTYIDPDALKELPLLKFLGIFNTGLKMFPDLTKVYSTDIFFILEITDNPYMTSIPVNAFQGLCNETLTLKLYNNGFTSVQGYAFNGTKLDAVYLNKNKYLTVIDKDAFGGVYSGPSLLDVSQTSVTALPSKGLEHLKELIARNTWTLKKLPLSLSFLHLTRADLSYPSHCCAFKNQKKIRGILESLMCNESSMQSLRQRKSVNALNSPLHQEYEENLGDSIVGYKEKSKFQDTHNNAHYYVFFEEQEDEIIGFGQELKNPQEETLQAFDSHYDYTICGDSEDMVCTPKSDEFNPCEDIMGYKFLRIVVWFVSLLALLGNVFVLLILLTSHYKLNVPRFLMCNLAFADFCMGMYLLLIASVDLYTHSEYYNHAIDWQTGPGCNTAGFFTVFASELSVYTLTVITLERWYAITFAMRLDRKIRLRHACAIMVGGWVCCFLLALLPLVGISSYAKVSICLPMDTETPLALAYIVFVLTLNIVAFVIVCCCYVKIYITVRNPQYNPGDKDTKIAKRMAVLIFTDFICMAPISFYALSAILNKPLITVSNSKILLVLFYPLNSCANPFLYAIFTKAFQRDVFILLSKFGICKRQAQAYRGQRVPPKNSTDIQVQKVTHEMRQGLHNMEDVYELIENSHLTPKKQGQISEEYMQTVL

Test system in the first assay: not listed separately
Put plainly: qHTS assay to identify small molecule antagonists of the estrogen related receptor signaling pathway with the pleiotropic PPARgamma coactivator (PGC) from Tox21 10K library (AID 1224841; call rule not given here; also: actives are mostly falling curves and most rising ones were filed inactive; nearly all actives have a fitted effect of over 50% in size; also: potency is read from the fitted curve at half-maximal effect). The note with it: PGC/ERR reporter cell line, ONE-Glo luciferase, 18 h; series mostly up to 92.4 µM; activity, negative = inhibition: at the top concentration. In short, it runs like this:
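PGC/ERR cell line, 2,000 cells/well; 6 h pre-incubation 37 C/5% CO2; compounds (DMSO) pinned in; 18 h, 37 C; One-Glo, 30 min RT; luminescence.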
For orientation: qHTS replaces the single test concentration by a dilution series.
As to `CCOCCOCCO`, the Potency result was “inactive”.
Same read-out and setting: then `C/C=C/C(=O)O`, with “inactive”.
As to `COC(=O)CCC(=O)OC`, the Potency entry is “inactive”.
As for `CC(C)OC=O`, the Potency result is “inactive”.
On the same count and under the same terms, next, `c1cc(N(CC2CO2)CC2CO2)ccc1OCC1CO1` (stereo unspecified): “inactive”; `O=C(COc1ccc(Cl)cc1)N1CCN(Cc2ccc3c(c2)OCO3)CC1`: 43.3 µM (active).
On the same count and under the same terms, next, `O=CCCCC=O`: “inactive”.
Still for that read-out and setting: next, `C#C[C@]1(O)CC[C@H]2[C@@H]3CCC4=Cc5oncc5C[C@]4(C)[C@H]3CC[C@@]21C`: 24.3 µM (active) and 23.7 µM (active).
As for `CC(=O)C1(C)CC2=C(CCCC2(C)C)CC1C` (stereo unspecified), the Potency entry is “inactive”.
As to `COC(C)COC(C)COC(C)CO` (stereo unspecified), the Potency entry is “inactive”.
In the case of `O=C=Nc1ccc(Cc2ccc(N=C=O)cc2)cc1`, the Potency entry is “inactive”.
Consider `COc1ccc(OC)c(C(O)CNC(=O)CN)c1` (stereo unspecified), for which the Potency entry is “inactive”.

Test system in the next assay: not listed separately
Briefly: qHTS assay to identify small molecule agonists of the estrogen related receptor signaling pathway with the pleiotropic PPARgamma coactivator (PGC) from Tox21 10K library (AID 1224842; active = well fitted activation curve with a large enough effect in the repeat runs; also: nearly all actives have a fitted effect of over 15% in size; also: potency is read from the fitted curve at half-maximal effect). Particulars: PGC/ERR reporter cell line, luciferase ONE-Glo, 18 h; series mostly up to 92.4 µM; activation: at the top concentration. In short, it runs like this: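 Luminescence from One-Glo (30 min, room temperature) measured after PGC/ERR cells had 18 h at 37 C with pinned compound (23 nL in DMSO). Cells had been seeded at 2,000 per well and pre-incubated 6 h.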
As for `CCOCCOCCO`, the Potency result is “inactive”.
Same read-out and setting: next, `C/C=C/C(=O)O`: “inactive”; `COC(=O)CCC(=O)OC`: “inactive”; `CC(C)OC=O`: “inactive”.
Same read-out and setting: next, `c1cc(N(CC2CO2)CC2CO2)ccc1OCC1CO1` (stereo unspecified): 9.7 µM (active).
Same read-out and setting: next, `O=C(COc1ccc(Cl)cc1)N1CCN(Cc2ccc3c(c2)OCO3)CC1`: “inactive”.
As for `O=CCCCC=O`, the Potency result is “inactive”.
Same read-out and setting: next, `C#C[C@]1(O)CC[C@H]2[C@@H]3CCC4=Cc5oncc5C[C@]4(C)[C@H]3CC[C@@]21C`: “inactive”; `CC(=O)C1(C)CC2=C(CCCC2(C)C)CC1C` (stereo unspecified): “inactive”; `COC(C)COC(C)COC(C)CO` (stereo unspecified): “inactive”.
Regarding `O=C=Nc1ccc(Cc2ccc(N=C=O)cc2)cc1`, the Potency entry was “inactive”.
On the same count and under the same terms, next, `COc1ccc(OC)c(C(O)CNC(=O)CN)c1` (stereo unspecified): “inactive”.

The next assay addresses Thyrotropin receptor (Homo sapiens) (UniProt P16473). Briefly: qHTS assay to identify small molecule agonists of the thyroid stimulating hormone receptor (TSHR) signaling pathway (AID 1224843). Also: nearly all actives have a fitted effect of over 45% in size. Particulars: TSHR-HEK293 cells, cAMP HTRF, agonist mode, 30 min; series mostly up to 92.4 µM; activation: at the top concentration. Summed up:
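Screening of the Tox21 10K collection used HEK293 cells engineered with TSHR at 800 cells per well. After a 30-min room-temperature compound exposure, HTRF cAMP reagents were added and fluorescence recorded 1 h later.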
`CCOCCOCCO`: the Potency entry was “inactive”.
The same measure, in the same setting: next, `C/C=C/C(=O)O`: “inactive”; `O=C(Nc1ccc([N+](=O)[O-])cc1Cl)c1cc(Cl)ccc1O`: “inactive”.
Regarding `COC(=O)CCC(=O)OC`, the “activation” value is -3.13%.
In the case of `COC(=O)c1ccccc1`, the Potency result is “inactive”.
The same measure, in the same setting: then `CC(C)OC=O`, with “inactive”.
On the same count and under the same terms, then `Nc1ccc(S(=O)(=O)Nc2cnc3ccccc3n2)cc1`, with “inactive”; and `O=C(O)c1ccccc1Nc1cccc(C(F)(F)F)c1`, with “inactive”.
On the same count and under the same terms, next, `CN(C)CCN(Cc1cccs1)c1ccccn1`: “inactive”.
Regarding `c1cc(N(CC2CO2)CC2CO2)ccc1OCC1CO1` (stereo unspecified), the “activation” value was -9.31%.
Turning to `CCC(C)(O)CCCC(C)C` (stereo unspecified), the Potency result was “inactive”.
On to `Cc1c(C(N)=O)cc([N+](=O)[O-])cc1[N+](=O)[O-]`, for which the “activation” value is 16.9% [at 42.5 µM].
Regarding `O=C(COc1ccc(Cl)cc1)N1CCN(Cc2ccc3c(c2)OCO3)CC1`, the Potency entry was “inactive”.
Still for that read-out and setting: then `CN(C)c1nc(N(C)C)nc(N(C)C)n1`, with “inactive”; and `CC(C)=CCC/C(C)=C\CO`, with “inactive”; and `Cc1ncc[nH]1`, with “inactive”.
As for `CCCCCCCCCC(=O)OC`, the Potency entry is “inactive”.
Still for that read-out and setting: then `CCCc1c(OCCCCc2nn[nH]n2)ccc(C(C)=O)c1O`, with “inactive”.
The same measure, in the same setting: then `C[Si](C)(C)O[Si](C)(C)C`, with “inactive”.
Turning to `COc1ccc(C(=O)CC(=O)c2ccc(C(C)(C)C)cc2)cc1`, the Potency result is “inactive”.
On to `CC(C)=CCCC(C)CCO` (stereo unspecified), for which the Potency result was “inactive”.
Turning to `c1ccc2c(c1)c1cccc3ccc4cccc2c4c31`, the Potency result is “inactive”.
As for `OC1CCCCCCCCCCC1`, the Potency entry is “inactive”.
For the molecule `CC(=O)C1(C)CC2=C(CCCC2(C)C)CC1C` (stereo unspecified), the Potency entry was “inactive”.
The same measure, in the same setting: next, `C=CC(C)(CCC=C(C)C)OC(C)=O` (stereo unspecified): “inactive”; `NNc1ccc(C(=O)O)cc1`: “inactive”.
Same read-out and setting: then `CC(=O)c1ccccn1`, with “inactive”; and `COC(C)COC(C)COC(C)CO` (stereo unspecified), with “inactive”.
Consider `O=C=Nc1ccc(Cc2ccc(N=C=O)cc2)cc1`, for which the Potency entry was “inactive”.
As for `COc1ccc(OC)c(C(O)CNC(=O)CN)c1` (stereo unspecified), the Potency entry was “inactive”.
In the case of `O=S(=O)(O)c1ccc(O)cc1`, the Potency entry is “inactive”.
With `CC(=O)CC/C=C(\C)CCC=C(C)C`, the Potency result was “inactive”.
